PubChem BioAssay AID624330 (Southern Research Specialized Biocontainment Screening …, 2012)
Hit rate of the full screen: of about 340,000 compounds, about 2,100 (0.62%) were called active.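 The calls were made as follows: active = first-screen hits whose inhibition reached a set limit at any dose in the follow-up dose series; inconclusive = inhibition above the set first-screen limit but never retested; inactive = the rest.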 These entries were drawn from the full list. Potency and affinity values are given separately.

Target: Rac GTPase-activating protein 1 (Homo sapiens) (UniProt Q9H0H5)
Test: blockers of MgcRacGAP-driven Rac1 GTP hydrolysis – biochemical, ADP Hunter fluorescence, primary and confirmatory, confirmation (AID 624330);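 also: fluorescence reports GDP produced by GAP-driven GTP hydrolysis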
Details: MgcRacGAP-stimulated Rac1 GTP hydrolysis, at 30 µM, stronger effect = higher value, GST-tagged Rac1 F28L mutant substrate

Sequence of Rac GTPase-activating protein 1 (Homo sapiens) (Q9H0H5 whole entry, looked up): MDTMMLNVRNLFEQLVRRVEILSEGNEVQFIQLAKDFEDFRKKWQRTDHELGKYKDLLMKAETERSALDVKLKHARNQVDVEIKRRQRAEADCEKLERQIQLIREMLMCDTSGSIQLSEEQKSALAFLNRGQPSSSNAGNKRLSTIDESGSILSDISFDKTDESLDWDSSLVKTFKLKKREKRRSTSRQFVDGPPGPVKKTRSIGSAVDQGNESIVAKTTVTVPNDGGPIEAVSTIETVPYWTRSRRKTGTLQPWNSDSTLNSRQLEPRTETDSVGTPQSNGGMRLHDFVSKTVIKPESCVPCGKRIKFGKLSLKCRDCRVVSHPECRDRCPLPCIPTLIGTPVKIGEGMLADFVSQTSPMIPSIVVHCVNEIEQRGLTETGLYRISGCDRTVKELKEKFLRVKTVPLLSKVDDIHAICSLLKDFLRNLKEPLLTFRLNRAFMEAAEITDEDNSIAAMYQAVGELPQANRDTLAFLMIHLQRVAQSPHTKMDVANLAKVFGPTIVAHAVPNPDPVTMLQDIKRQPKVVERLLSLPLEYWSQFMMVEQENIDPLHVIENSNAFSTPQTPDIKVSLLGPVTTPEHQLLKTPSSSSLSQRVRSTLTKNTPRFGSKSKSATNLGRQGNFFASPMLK

inhibition, inactive:
Cc1onc(-c2ccccc2)c1-c1n[nH]c(=S)n1-c1ccc(C(=O)O)cc1 5.16%
CC(=O)Nc1ccc(S(=O)(=O)N(C)S(=O)(=O)c2ccc(F)cc2)cc1 10.5%
CC(=O)c1cc(CN2CCN(Cc3ccc(C)cc3)C(CCO)C2)cs1 (stereo unspecified) 11.3%
CCOC(=O)N1CCN(Cc2ccc3ccccc3c2)CC1 28.6%
O=S(=O)(c1ccc2ccccc2c1)N1CCN(CCO)CC1 1.28%
CC(CCN1CCOCC1)c1ccccc1 (stereo unspecified) 22.5%
O=[N+]([O-])c1ccccc1CN1CCN(Cc2ccc3ccccc3c2)CC1 28.3%
CC(CCN1CCN(c2ccccc2)CC1)c1ccccc1 (stereo unspecified) 0.31%
c1ccc2cc(CN3CCOCC3)ccc2c1 1.35%
CC1c2[nH]c3ccccc3c2CCN1S(C)(=O)=O (stereo unspecified) 1.37%
Cc1ccc2cc(/C=N/NC(=O)c3ccc(F)cc3)c(Cl)nc2c1 5.25%
Cc1ccccc1NS(=O)(=O)c1cc(C(=O)Nc2cccc([N+](=O)[O-])c2)ccc1C 8.26%
O=C(Nc1cccc(-c2cccc(Cl)c2)c1)C1CCN(Cc2ccccn2)CC1 2.6%
CC(NS(=O)(=O)CCNC(=O)c1ccccc1)c1ccccc1 (stereo unspecified) 4.33%
CC(=O)Nc1ccc(S(=O)(=O)N[C@@H](C)C(=O)OCC(=O)c2ccc(Br)s2)cc1 16.7%
CCn1nnnc1Oc1ccc(Cl)cc1 1.61%
C(=N/n1c2ccccc2c2ccccc21)/c1ccco1 14.3%
Cc1cc(C)n(-c2nnc(C)n2/N=C/c2ccco2)n1 2.53%
S=c1[nH]nc(-c2ccccc2)n1/N=C/C=C/c1ccco1 30.9%
S=c1[nH]nc(-c2cccnc2)n1/N=C/C=C/c1ccco1 21.5%
Cc1nnc(C)n1/N=C/c1ccc(C(=O)O)cc1 7.46%
COc1cccc(/C=N/n2c(SC)nnc2-c2ccccc2)c1O 22.8%
Cc1ccc(CN2CCN(/N=C/c3ccc(C(=O)O)cc3)CC2)cc1 8.13%
Oc1ccccc1/C=N/n1c2ccccc2c2ccccc21 8.39%
NC(=O)COC(=O)c1cccc(S(=O)(=O)N2CCN(c3ccccc3)CC2)c1 7.91%
Cc1ccc(OCC(=O)NNC(=O)c2ccc(NC(=O)C3CC3)cc2)c(C)c1 7.97%
CC(=O)c1cccc(NS(=O)(=O)c2c(C)n[nH]c2C)c1 7.62%
CC(=O)Nc1ccc2c(c1)N(S(=O)(=O)c1cccs1)CCC2 4.49%
CC(C)OCCCNC(=O)c1ccc(CS(=O)(=O)Cc2ccccc2F)o1 3.97%
Cc1nc(N2CCN(c3ccccc3)CC2)nc2c1C(=O)CCC2 5.63%
CCN1C(=O)/C(=C/c2c(C)nn(C)c2C)SC1=S 0.43%
O=C(O)c1ccc(Nc2ncnc3ccccc23)cc1 7.58%
Cc1cccc(NC(=O)CNC(=O)COC(=O)c2ccco2)c1C -0.7%
c1ccc(C[C@H]2CN=C(Nc3ccccc3)N2CC2CCCCC2)cc1 3.05%
Cc1ccccc1-n1nc(C(=O)O)cc1-c1ccccc1 3.4%
O=C(NCCc1ccccc1)c1ccc(-c2ccccc2Cl)o1 5.22%
S=c1[nH]nc(-c2cccnc2)n1/N=C/C=C/c1ccccc1 5.39%
Cc1nnc(C)n1/N=C/c1ccccc1 6.18%
Cc1ccc(/C=N/n2c(-c3ccncc3)n[nH]c2=S)cc1 5.7%
Cc1nnc(C)n1/N=C/C=C/c1ccccc1 1.05%
CC1CCN(C(=O)C2CCN(S(=O)(=O)c3cccs3)CC2)CC1 6.45%
CCc1cc(C(=O)N2CCCC(C(=O)c3cccc(OC(C)C)c3)C2)n(C)n1 (stereo unspecified) 9.3%
N#Cc1ccccc1S(=O)(=O)N1CCN(C(=O)CCc2ccccc2)CC1 6.33%
COc1ccc2c(CC(=O)N3CCN(S(=O)(=O)c4ccc(F)cc4)CC3)coc2c1 1.15%
N#Cc1ccccc1S(=O)(=O)N1CCN(C(=O)Cc2n[nH]c(=O)c3ccccc23)CC1 1.94%
Cc1ccc2c(CC(=O)N3CCN(S(=O)(=O)c4ccccc4)CC3)coc2c1 5.1%
CCCn1c(N2CCN(C(=O)/C=C/C(=O)O)CC2)nc2ccccc21 10.8%
NC(=O)COC(=O)CCSc1ccc(Cl)cc1 5.12%
COC/C=C/C1=CC2=CC(=O)C(C)(OC(=O)c3cnc4ccccc4n3)C(=O)C2=CN1Cc1ccco1 (stereo unspecified) 11%
COc1nonc1NC(=O)CSc1nc2ccccc2[nH]1 9.74%
c1ccc(Nc2cccc(Nc3ccccc3)c2)cc1 19.8%
Oc1cccc(Nc2c3ccccc3nc3ccccc23)c1 16.7%
OC1(CC#CCN2CCCCC2)c2ccccc2-c2ccccc21 11.1%
O=C(c1ccco1)N1N=C2CCCCCC2C1(O)C(F)(F)F (stereo unspecified) 1.94%
Cc1ccc(OCCOCCNC(C)(C)C)c([N+](=O)[O-])c1 29.6%
C=CCNCCCCOc1ccc(C)cc1[N+](=O)[O-] 14%
Cc1ccc(OCCOCCN2CCN(C)CC2)c([N+](=O)[O-])c1 31.9%
Cc1ccc(OCCN2CCNCC2)c([N+](=O)[O-])c1 21.6%
Cc1cc(C)n(CCCN2CCC(C(=O)Nc3cccc(-c4cccc(F)c4)c3)CC2)n1 11.5%
Cc1ccccc1C(=O)NC1CC2CCCC(C1)N2Cc1ccccc1Cl (stereo unspecified) 11.5%
Cc1c(C(=O)NCC(c2ccco2)N(C)C)oc2c(Cl)cccc12 (stereo unspecified) 5.84%
COc1cc2c(cc1OC)C1=C(C#N)CC/C(=N\S(=O)(=O)c3cccc(Cl)c3)N1CC2 4.99%
CC(C)CNC(=O)CN1C(=O)NC2(CCc3ccccc32)C1=O (stereo unspecified) 10.8%
CCN1C(=O)/C(=C/C=C2/CCCN2C)OC1=S 5.72%
CN1C(=O)/C(=C\C=C2/CCCN2C)N(C)C1=S 28.8%
CN1C(=O)/C(=C/C=C2\SCCN2C)OC1=S 8.62%
CN1CCS/C1=C\C=C1/SC(=S)N(CC(=O)O)C1=O 16.9%
Cc1ccc(S(=O)(=O)N2CCN(CN3C(=O)CC4(CCCC4)C3=O)CC2)cc1 1.32%
COc1ccc(/C=N/n2nnnc2N)cc1OC 8.91%
C=CCOc1ccc(/C=N/n2nnnc2N)cc1OC 12.5%
CCOc1ccc(/C=N/n2nnnc2N)cc1OCC 9.77%
COc1cc(/C=N/n2c(C3CCCCC3)n[nH]c2=S)cc(Br)c1O 12.6%
COc1cc(/C=N/n2c(C3CCCCC3)n[nH]c2=S)cc(OC)c1O 15.8%
COc1cc(/C=N/n2nnnc2N)ccc1OC(C)=O 23.6%
O=C(/C=C\c1ccco1)NC(=S)Nc1ccccc1O 15.2%
COc1cccc(NC(=S)NC(=O)c2cccnc2)c1 13.8%
CN(C)C1=NCCN1CCCC1CCCC1 4.05%
CC(C)N(Cc1nccn1C)C(=O)C1CCC(=O)N(CCc2ccccc2)C1 (stereo unspecified) 12.2%
Cc1ccc(/C(N)=N/OC(=O)CCCc2ccccc2)cc1 7.16%
CCOC(=O)Nc1c(C(=O)OC)[nH]c2cccc(OC)c12 9.48%
COc1ccc2c(N)c(C(=O)NN)[nH]c2c1 27.6%
COC(=O)c1cc(S(=O)(=O)NC2CCC(C)CC2)cn1C (stereo unspecified) 0.48%
Cc1ccc(OCCC(=O)OCC(=O)NC(=O)NCc2ccccc2)cc1 3.66%
CCN=c1scc(C)n1/N=C/c1ccsc1 25.8%
Cc1nnc(C)n1/N=C/c1ccc(O)cc1 13%
Cc1ccc(CN2CCN(/N=C/c3ccc(O)c(O)c3)CC2)cc1 31.8%
CN=c1scc(C)n1/N=C/c1ccc2c(c1)OCO2 18.6%
CN=c1scc(C)n1/N=C/c1ccc(O)c(O)c1O -36.1%
CN=c1scc(-c2cccs2)n1/N=C/c1ccccc1O 23.1%
Cn1nnnc1SCCNCc1cccnc1 -1.39%
COC(=O)c1ccc(NC(=O)C(=O)N2CCN(C(=S)Nc3cccc(OC)c3)CC2)cc1 7.83%
Cc1ccc(C)c(C(=O)C(C)Sc2nc3nn(-c4ccccc4)c(=O)c-3c3n2CCCCC3)c1 (stereo unspecified) -2.59%
Cc1ccc2nsnc2c1NC(=O)COc1ccccc1F 11.1%
O=C(O)CCCCCNC(=O)/C=C/c1ccco1 5.1%
O=C(/C=C/c1ccco1)NCCc1ccccc1 6.75%
CC(=O)c1ccc(NC(=S)NC(=O)/C=C/c2ccco2)cc1 21.8%
O=C(/C=C/c1ccco1)NC(=S)Nc1ccccc1 10.7%
COc1ccccc1OCC(=O)Nc1cc(C(F)(F)F)ccc1-n1cncn1 0.07%
COc1cccc(C#Cc2c(C=O)n(C)c3ccccc23)c1 8.82%
Cc1cn(CC(=O)NCc2ccc(N(C)C)cc2)c(=O)[nH]c1=O 11.4%
CCOc1ccc(CNC(=O)c2ccc3c(c2)N(CC)CCS3)cc1 14%
